About 7,900 targets were measured; listed, in parts, are those with a hit and a random draw of the rest. About 0.6% of all pairs of compound and target were hits. Unmarked numbers belong to inactive results.
Key:
Assay in all cases: log2 fold change, soluble protein after heating vs DMSO (PISA); higher = thermal stabilisation; K562 cells, 10 uM, 30 min; active = over 0.2 and 3.5 SD of the protein, either way, in both replicates (recomputed)
[1] = compound: NC(=O)Nc1cc(-c2cccc(F)c2)sc1C(=O)N[C@H]1CCCNC1
Procedure, shortened: (§1)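 K562 cells at 2×10^6 cells/mL were treated for 30 min with 10 μM compound, and aliquots were heated for 3 min over 48°C-58°C before pooling. Extraction used PBS with 0.5% NP-40 at 4°C, and soluble protein was the supernatant after 21,000xg for 90 min, measured by TMTpro 16plex LC-MS/MS with channel sums equalised. Thermal stability values, relative to control samples and from duplicates, are log2 fold changes.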

[2] = compound: NC(=O)c1cnc(N[C@@H]2CCCC[C@@H]2N)nc1Nc1cccc(-n2nccn2)c1
Procedure, shortened: as §1

[3] = compound: NC1(c2ccc(-c3nc4ccn5c(=O)[nH]nc5c4cc3-c3ccccc3)cc2)CCC1
Procedure, shortened: as §1

[4] = compound: NCC(=O)Nc1ccc(-n2nc(C(F)(F)F)cc2-c2ccc3c(ccc4ccccc43)c2)cc1
Procedure, shortened: as §1

entinostat = compound: Nc1ccccc1NC(=O)c1ccc(CNC(=O)OCc2cccnc2)cc1 [entinostat]
Procedure, shortened: as §1

vorinostat = compound: O=C(CCCCCCC(=O)Nc1ccccc1)NO [vorinostat]
Procedure, shortened: as §1

citarinostat = compound: O=C(CCCCCCNC(=O)c1cnc(N(c2ccccc2)c2ccccc2Cl)nc1)NO [citarinostat]
Procedure, shortened: as §1

silmitasertib = compound: O=C(O)c1ccc2c(c1)nc(Nc1cccc(Cl)c1)c1ccncc12 [silmitasertib]
Procedure, shortened: as §1

[5] = compound: O=C1NC(=O)C(c2cnc3ccccn23)=C1c1cn2c3c(cc(F)cc13)CN(C(=O)N1CCCCC1)CC2
Procedure, shortened: as §1

[6] = compound: c1cc(OCCN2CCCCC2)cc(-c2n[nH]c3ccc(-c4nnc[nH]4)cc23)c1
Procedure, shortened: as §1

entospletinib = compound: c1cn2cc(-c3ccc4cn[nH]c4c3)nc(Nc3ccc(N4CCOCC4)cc3)c2n1 [entospletinib]
Procedure, shortened: as §1

Sequence of UniProt Q08945 (Q08945 whole entry, looked up): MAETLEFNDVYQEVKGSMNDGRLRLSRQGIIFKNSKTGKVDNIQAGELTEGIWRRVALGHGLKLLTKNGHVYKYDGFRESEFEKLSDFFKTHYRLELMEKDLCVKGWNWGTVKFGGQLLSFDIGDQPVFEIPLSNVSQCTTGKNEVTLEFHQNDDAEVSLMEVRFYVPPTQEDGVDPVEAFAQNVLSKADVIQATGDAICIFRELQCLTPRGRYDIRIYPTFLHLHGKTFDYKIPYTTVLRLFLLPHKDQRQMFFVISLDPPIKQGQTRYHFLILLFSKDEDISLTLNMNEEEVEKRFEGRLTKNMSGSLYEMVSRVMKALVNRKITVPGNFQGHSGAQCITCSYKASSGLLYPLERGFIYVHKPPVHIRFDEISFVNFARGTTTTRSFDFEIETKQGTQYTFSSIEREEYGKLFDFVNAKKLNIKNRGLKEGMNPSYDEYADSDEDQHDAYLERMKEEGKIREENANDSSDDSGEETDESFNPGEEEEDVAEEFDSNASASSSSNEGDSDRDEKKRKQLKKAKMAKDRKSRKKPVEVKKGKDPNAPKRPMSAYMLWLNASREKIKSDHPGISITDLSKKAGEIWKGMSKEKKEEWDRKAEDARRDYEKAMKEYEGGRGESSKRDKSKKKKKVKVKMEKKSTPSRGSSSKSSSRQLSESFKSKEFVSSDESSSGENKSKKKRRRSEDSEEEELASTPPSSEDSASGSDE
Sequence of UniProt P51687 (P51687 whole entry, looked up): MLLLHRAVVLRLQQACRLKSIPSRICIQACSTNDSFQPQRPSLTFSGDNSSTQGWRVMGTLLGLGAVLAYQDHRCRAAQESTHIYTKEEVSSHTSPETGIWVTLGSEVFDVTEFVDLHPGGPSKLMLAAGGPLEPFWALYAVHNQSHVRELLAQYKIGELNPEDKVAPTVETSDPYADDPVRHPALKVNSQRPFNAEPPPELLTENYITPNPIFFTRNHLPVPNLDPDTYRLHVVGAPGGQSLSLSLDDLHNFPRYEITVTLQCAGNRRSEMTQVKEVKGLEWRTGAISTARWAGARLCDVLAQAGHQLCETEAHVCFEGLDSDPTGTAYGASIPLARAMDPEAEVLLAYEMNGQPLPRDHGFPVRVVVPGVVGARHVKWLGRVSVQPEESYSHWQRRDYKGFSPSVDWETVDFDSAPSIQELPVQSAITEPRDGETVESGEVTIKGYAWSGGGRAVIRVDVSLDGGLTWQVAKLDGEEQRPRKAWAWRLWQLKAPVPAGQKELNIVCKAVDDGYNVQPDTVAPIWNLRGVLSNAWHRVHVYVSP
Sequence of UniProt Q969G3 (Q969G3 whole entry, looked up): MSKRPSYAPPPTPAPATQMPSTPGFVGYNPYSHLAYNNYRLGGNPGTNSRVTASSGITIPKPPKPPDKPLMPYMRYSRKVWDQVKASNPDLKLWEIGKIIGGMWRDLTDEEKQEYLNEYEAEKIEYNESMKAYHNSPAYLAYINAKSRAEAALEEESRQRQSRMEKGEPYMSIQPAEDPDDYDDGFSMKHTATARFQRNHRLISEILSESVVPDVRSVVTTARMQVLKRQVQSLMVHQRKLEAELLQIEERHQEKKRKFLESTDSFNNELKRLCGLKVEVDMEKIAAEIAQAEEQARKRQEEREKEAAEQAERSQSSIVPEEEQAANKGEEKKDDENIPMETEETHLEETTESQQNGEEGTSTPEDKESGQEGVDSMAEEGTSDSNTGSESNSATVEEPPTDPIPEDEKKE
Sequence of UniProt P35610 (P35610 whole entry, looked up): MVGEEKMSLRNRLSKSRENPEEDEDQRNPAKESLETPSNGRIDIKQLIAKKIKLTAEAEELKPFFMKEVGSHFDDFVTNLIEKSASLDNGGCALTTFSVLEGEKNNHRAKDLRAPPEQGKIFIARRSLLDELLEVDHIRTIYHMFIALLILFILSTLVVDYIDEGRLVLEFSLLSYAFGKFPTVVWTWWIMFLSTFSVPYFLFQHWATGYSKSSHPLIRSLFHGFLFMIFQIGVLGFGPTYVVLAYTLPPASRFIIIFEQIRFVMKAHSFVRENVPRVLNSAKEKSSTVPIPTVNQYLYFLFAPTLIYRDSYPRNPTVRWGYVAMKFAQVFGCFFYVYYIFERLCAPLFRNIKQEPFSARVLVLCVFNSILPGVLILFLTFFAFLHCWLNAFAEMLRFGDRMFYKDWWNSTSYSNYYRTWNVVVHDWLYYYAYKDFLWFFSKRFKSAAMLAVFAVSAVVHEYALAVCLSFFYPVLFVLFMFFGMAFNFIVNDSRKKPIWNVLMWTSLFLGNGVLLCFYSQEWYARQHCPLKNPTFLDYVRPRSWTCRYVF
Sequence of UniProt O95926 (O95926 whole entry, looked up): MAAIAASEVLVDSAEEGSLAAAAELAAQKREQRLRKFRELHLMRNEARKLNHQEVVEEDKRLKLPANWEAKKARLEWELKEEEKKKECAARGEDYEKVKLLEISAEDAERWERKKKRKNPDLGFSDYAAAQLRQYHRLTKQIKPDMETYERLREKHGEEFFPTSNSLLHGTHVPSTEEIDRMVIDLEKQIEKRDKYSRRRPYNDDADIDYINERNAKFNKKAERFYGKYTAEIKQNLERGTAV
Sequence of UniProt Q9NZD8 (Q9NZD8 whole entry, looked up): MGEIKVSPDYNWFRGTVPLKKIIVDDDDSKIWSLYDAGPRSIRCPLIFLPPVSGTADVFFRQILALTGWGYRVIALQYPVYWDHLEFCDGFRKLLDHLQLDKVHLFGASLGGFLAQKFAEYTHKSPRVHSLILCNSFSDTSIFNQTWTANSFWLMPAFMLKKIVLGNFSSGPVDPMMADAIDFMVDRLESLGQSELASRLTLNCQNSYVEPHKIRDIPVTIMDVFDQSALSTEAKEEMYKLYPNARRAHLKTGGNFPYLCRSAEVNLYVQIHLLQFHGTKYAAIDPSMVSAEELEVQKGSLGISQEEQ
Sequence of UniProt Q9BSF4 (Q9BSF4 whole entry, looked up): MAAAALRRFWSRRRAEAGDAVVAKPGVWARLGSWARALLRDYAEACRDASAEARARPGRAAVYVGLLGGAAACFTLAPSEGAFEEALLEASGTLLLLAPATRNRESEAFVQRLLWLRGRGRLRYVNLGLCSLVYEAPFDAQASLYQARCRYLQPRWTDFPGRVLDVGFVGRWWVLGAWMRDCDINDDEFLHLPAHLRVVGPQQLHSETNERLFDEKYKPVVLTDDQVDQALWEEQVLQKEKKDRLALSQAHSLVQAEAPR
Sequence of UniProt O60264 (O60264 whole entry, looked up): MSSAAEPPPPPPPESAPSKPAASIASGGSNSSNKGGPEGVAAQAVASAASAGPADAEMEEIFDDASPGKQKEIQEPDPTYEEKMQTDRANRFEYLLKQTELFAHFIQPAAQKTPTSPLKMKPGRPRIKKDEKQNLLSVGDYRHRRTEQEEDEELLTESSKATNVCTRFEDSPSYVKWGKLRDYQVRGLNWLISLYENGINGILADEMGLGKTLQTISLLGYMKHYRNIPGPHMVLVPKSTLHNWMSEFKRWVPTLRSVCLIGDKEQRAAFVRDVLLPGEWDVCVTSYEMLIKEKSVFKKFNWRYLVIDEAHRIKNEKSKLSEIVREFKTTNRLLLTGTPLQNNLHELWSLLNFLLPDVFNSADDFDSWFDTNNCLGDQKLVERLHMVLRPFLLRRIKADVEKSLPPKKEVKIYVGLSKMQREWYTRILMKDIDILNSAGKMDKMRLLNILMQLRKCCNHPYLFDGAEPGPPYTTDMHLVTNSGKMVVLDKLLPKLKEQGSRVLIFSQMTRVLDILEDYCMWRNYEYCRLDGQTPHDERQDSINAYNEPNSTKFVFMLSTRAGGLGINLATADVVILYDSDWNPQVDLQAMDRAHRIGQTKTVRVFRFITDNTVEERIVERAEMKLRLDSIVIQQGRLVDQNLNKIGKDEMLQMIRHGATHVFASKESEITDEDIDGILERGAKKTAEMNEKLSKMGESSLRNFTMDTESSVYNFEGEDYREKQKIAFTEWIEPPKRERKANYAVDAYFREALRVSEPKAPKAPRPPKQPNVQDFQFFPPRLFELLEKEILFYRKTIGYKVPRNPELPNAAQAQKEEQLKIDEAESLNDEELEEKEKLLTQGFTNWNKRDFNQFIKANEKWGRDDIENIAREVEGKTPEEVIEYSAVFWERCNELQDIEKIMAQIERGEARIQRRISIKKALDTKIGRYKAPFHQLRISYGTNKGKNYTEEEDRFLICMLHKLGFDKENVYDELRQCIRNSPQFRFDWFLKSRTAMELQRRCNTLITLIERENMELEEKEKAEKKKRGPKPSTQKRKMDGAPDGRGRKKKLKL
Sequence of UniProt Q9UNL2 (Q9UNL2 whole entry, looked up): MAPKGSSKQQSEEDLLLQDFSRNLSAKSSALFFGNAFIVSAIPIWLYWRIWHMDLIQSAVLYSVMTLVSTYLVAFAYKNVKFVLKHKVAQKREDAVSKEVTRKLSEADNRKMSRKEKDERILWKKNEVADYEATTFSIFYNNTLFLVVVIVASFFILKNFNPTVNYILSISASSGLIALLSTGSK
Sequence of UniProt P56962 (P56962 whole entry, looked up): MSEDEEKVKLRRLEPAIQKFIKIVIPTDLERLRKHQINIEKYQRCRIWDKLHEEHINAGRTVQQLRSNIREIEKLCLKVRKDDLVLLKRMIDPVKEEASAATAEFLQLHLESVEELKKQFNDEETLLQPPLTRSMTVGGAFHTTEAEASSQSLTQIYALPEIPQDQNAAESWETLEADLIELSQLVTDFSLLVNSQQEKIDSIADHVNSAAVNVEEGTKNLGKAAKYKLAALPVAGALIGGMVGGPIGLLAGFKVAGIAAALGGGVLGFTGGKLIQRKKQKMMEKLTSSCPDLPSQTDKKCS
Sequence of UniProt Q9Y6I9 (Q9Y6I9 whole entry, looked up): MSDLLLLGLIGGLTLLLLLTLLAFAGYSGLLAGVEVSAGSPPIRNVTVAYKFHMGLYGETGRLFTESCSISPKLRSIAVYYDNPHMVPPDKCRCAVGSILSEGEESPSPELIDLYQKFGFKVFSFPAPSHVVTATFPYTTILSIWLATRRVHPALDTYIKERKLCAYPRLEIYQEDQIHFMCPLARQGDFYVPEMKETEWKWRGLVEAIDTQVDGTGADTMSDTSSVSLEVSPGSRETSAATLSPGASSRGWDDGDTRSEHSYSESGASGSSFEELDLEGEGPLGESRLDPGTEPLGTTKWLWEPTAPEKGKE

Target	log2 fold change [1]	log2 fold change [2]	log2 fold change [3]	log2 fold change [4]	log2 fold change (entinostat)	log2 fold change (vorinostat)	log2 fold change (citarinostat)	log2 fold change (silmitasertib)	log2 fold change [5]	log2 fold change [6]	log2 fold change (entospletinib)
ST3GAL2 (UniProt Q16842)	-0.066	0.101	-0.04	0.008	-0.028	-0.013	0.008	-0.003	-0.016	-0.05	0.167
TAF9 (UniProt Q16594)	-0.352	-0.026	0.037	0	-0.567 (active)	0.002	-0.043	-0.039	-0.022	0.055	-0.042
SLK isoform 2 (UniProt Q9H2G2)	-0.314 (active)	-0.042	-0.058	-0.014	0.048	0.006	0.074	0.124	0.009	-0.044	-0.059
SMAD9 (UniProt O15198)	-0.114	0.001	-0.069	0.05	-0.076	0.006	-0.017	-0.055	-0.111	-0.029	-0.026
STAT5B (UniProt P51692)	-0.027	-0.022	-0.207	-0.129	0.282	0.18	0.15	0.043	0.045	0.024	-0.053
STX17 (UniProt P56962)	0.027	-0.073	-0.096	0.126	-0.001	-0.02	0.254	0.087	-0.026	-0.059	-0.071
THYN1 (UniProt Q9P016)	0	-0.011	-0.048	-0.103	-0.004	0.011	0.008	-0.011	-0.022	-0.034	0.011
SMARCA5 (UniProt O60264)	-0.084	-0.121	-0.095	-0.01	0.097	0.204	-0.094	0.028	-0.034	0.03	0.099
TEX264 (UniProt Q9Y6I9)	0.548 (active)	-0.001	0.215	-0.033	0.006	-0.012	-0.054	0.02	-0.093	0.515	0.601 (active)
SYF2 (UniProt O95926)	0.099	0.089	-0.032	0.101	-0.022	-0.11	-0.069	0.016	0.14	-0.153	0.143
SLC7A6 (UniProt Q92536)	-0.07	0.089	0.06	-0.017	-0.029	-0.003	0.026	0.007	-0.135	-0.049	0.031
SP1 (UniProt P08047)	-0.017	0.011	0.1	-0.001	-0.005	0.052	-0.057	-0.007	0.088	-0.088	0.068
SURF2 (UniProt Q15527)	0.019	0.076	0.033	0.088	-0.012	-0.009	0.06	0.079	-0.004	-0.018	0.047
SUOX (UniProt P51687)	-0.031	-0.022	0.025	-0.005	-0.014	-0.124	-0.017	-0.021	-0.027	0.014	0.03
SPINDOC (UniProt Q9BUA3)	0.09	0.003	0.014	-0.061	-0.188	-0.014	-0.106	-0.061	-0.102	0.053	0.018
SOAT1 (UniProt P35610)	-0.073	-0.049	-0.171	-0.045	0.029	-0.063	0.112	0.084	-0.098	-0.185	0.079
SRSF3 (UniProt P84103)	-0.05	0.148	0.396	0.064	-0.126	-0.026	-0.105	-0.033	0.194	-0.141	0.153
SUCLA2 (UniProt Q9P2R7)	-0.021	-0.058	-0.128	-0.077	0.014	0.107	0.068	-0.039	-0.028	-0.046	-0.048
SLIRP (UniProt Q9GZT3)	-0.121	-0.106	-0.041	-0.062	0.127	-0.055	0.023	-0.016	-0.129	-0.129	0.134
TIMM29 (UniProt Q9BSF4)	-0.16	-0.024	-0.069	-0.011	-0.04	-0.093	-0.016	0.006	-0.08	-0.004	0.033
SSRP1 (UniProt Q08945)	-0.017	-0.012	-0.078	0.003	0.007	0.059	0.155	0.007	-0.171	-0.013	-0.027
TBC1D10B (UniProt Q4KMP7)	-0.141	0.007	0.038	-0.027	0.017	-0.03	0.039	-0.009	-0.005	-0.283 (active)	0
TK1 (UniProt P04183)	0.021	0.018	0.02	0.031	-0.068	-0.007	0.016	0.013	-0.025	-0.027	-0.012
SPG21 (UniProt Q9NZD8)	0.072	0.305 (active)	-0.054	0.123	0.004	0.013	-0.001	-0.013	-0.104	0.007	-0.028
SMARCE1 (UniProt Q969G3)	0.05	0.096	0.218	0.707	0.076	0.088	0	0.211	-0.008	-0.016	-0.117
SSR3 isoform 2 (UniProt Q9UNL2)	-0.056	0.18	-0.056	0.369 (active)	-0.04	0	0.068	0	-0.028	-0.114	-0.012
STARD3NL (UniProt O95772)	0.018	-0.104	-0.413 (active)	-0.031	0.093	0.037	0.004	0.044	-0.013	0.035	-0.088

— the supplement of paper PMC10849652
